Where “and” joins values, the source holds several entries; their conditions need not be identical. Equal values may be shown once. In all, about 5,500 compounds went through this assay and about 2,000 (36%) were called active. Inconclusive results (about 18%) are left out. Cut-off read from the data, not from the text of the source: active = normalized growth mostly below about 0.91 (no sharp cut-off); inconclusive = no clear call, values can overlap the other calls; inactive = mostly above about 0.92. Some of the results follow.
Assay: chemical genetic growth profiling, strain panel (AID 1159580);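 note: tested at 20 µM; growth read once vehicle control cultures reached saturation at 30 °C; 1 = growth at the plate median or of vehicle wells; lower values mean less growth of the strain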
Conditions: S. cerevisiae deletion strains, growth OD

Measured: normalized growth

CC(C)Cn1c(=O)n(C)c(=O)c2[nH]cnc21
inactive: locus YAL013W, strain DEP1, stronger effect = lower value 0.999 | locus YAL021C, strain ccr4, stronger effect = lower value 1.03 and 0.994 | locus YAL026C, strain drs2, stronger effect = lower value 1 and 1.03 | locus YAL030W, strain snc1, stronger effect = lower value 0.99 and 1 | locus YAL040C, strain CLN3, stronger effect = lower value 0.982 | locus YBL061C, strain skt5, stronger effect = lower value 0.992 and 1.02 | locus YBR009C, strain hhf1, stronger effect = lower value 1.01 and 0.995 | locus YBR021W, strain FUR4, stronger effect = lower value 0.966 | locus YBR023C, strain chs3, stronger effect = lower value 1 and 1.01 | locus YBR171W, strain sec66, stronger effect = lower value 0.998 and 1.03 | locus YBR229C, strain ROT2, stronger effect = lower value 0.982 | locus YBR231C, strain swc5, stronger effect = lower value 0.989 and 1.01 | locus YBR279W, strain paf1, stronger effect = lower value 0.996 and 1 | locus YCL011C, strain gbp2, stronger effect = lower value 1.01 and 1 | locus YCL016C, strain dcc1, stronger effect = lower value 0.984 and 0.981 | locus YCL029C, strain bik1, stronger effect = lower value 0.984 | locus YCL061C, strain MRC1 (second series), stronger effect = lower value 0.984 | locus YCL061C, strain MRC1, stronger effect = lower value 1 | locus YCL069W, strain vba3, stronger effect = lower value 1 | locus YCR088W, strain abp1, stronger effect = lower value 1 and 1.01 | locus YDL005C, strain med2, stronger effect = lower value 1 and 1.01 | locus YDL035C, strain GPR1, stronger effect = lower value 1.01 | locus YDL040C, strain nat1, stronger effect = lower value 0.988 and 1.01 | locus YDL074C, strain BRE1, stronger effect = lower value 1.03 | locus YDL101C, strain DUN1, stronger effect = lower value 0.984 | locus YDL134C, strain PPH21, stronger effect = lower value 0.991 | locus YDL185W, strain tfp1, stronger effect = lower value 0.988 | locus YDL192W, strain arf1, stronger effect = lower value 0.996 | locus YDR001C, strain nth1, stronger effect = lower value 1 and 1.01 | locus YDR069C, strain doa4, stronger effect = lower value 0.987 and 1.02 | locus YDR101C, strain arx1, stronger effect = lower value 0.989 | locus YDR137W, strain rgp1, stronger effect = lower value 0.976 and 0.984 | locus YDR150W, strain NUM1, stronger effect = lower value 0.998 and 0.994 | locus YDR159W, strain sac3, stronger effect = lower value 0.965 and 1.04 | locus YDR162C, strain NBP2, stronger effect = lower value 1.03 | locus YDR195W, strain ref2 0.969 and 0.994 | locus YDR297W, strain sur2, stronger effect = lower value 0.987 and 1 | locus YDR318W, strain mcm21, stronger effect = lower value 0.974 | locus YDR334W, strain swr1, stronger effect = lower value 1.04 and 1.03 | locus YDR335W, strain msn5, stronger effect = lower value 1.01 | locus YDR363W, strain ESC2, stronger effect = lower value 0.991 | locus YDR388W, stronger effect = lower value 0.985 | locus YDR392W, strain spt3, stronger effect = lower value 1 and 0.935 | locus YDR502C, strain sam2, stronger effect = lower value 0.997 | locus YEL003W, strain gim4, stronger effect = lower value 1.02 | locus YEL037C, strain rad23, stronger effect = lower value 1.02 and 1.01 | locus YEL061C, strain CIN8 (second series), stronger effect = lower value 1.03 and 1 | locus YEL061C, strain CIN8, stronger effect = lower value 0.995 | locus YER002W, strain NOP16, stronger effect = lower value 0.994 | locus YER015W, strain faa2, stronger effect = lower value 1.01 and 1 | locus YER016W, strain bim1, stronger effect = lower value 0.987 and 1.01 | locus YER110C, stronger effect = lower value 0.977 | locus YER111C, strain swi4, stronger effect = lower value 0.977 and 1.02 | locus YER155C, strain BEM2 (second series), stronger effect = lower value 1.01 | locus YER155C, strain BEM2, stronger effect = lower value 0.984 | locus YER167W, strain BCK2, stronger effect = lower value 0.964 | locus YFR010W, strain ubp6, stronger effect = lower value 1.01 and 1.03 | locus YGL078C, strain dbp3, stronger effect = lower value 0.992 | locus YGL086W, strain mad1, stronger effect = lower value 0.951 | locus YGL167C, strain pmr1, stronger effect = lower value 0.995 and 1.01 | locus YGL173C, strain kem1, stronger effect = lower value 1 and 1.02 | locus YGL227W, strain vid30, stronger effect = lower value 0.973 and 1.01 | locus YGL240W, strain doc1, stronger effect = lower value 1.02 and 1.03 | locus YGL248W, strain PDE1, stronger effect = lower value 0.984 | locus YGL253W, strain hxk2, stronger effect = lower value 1.01 and 1.04 | locus YGR078C, strain PAC10, stronger effect = lower value 1.03 | locus YGR135W, strain pre9, stronger effect = lower value 0.998 | locus YGR229C, strain SMI1, stronger effect = lower value 1 | locus YGR252W, strain gcn5, stronger effect = lower value 0.955 | locus YHR013C, strain ard1, stronger effect = lower value 0.972 and 0.993 | locus YHR027C, strain rpn1, stronger effect = lower value 0.994 and 1.01 | locus YHR030C, strain SLT2, stronger effect = lower value 0.99 and 0.987 and 0.97 | locus YHR079C, strain IRE1 (second series), stronger effect = lower value 0.996 | locus YHR079C, strain IRE1, stronger effect = lower value 0.99 and 0.969 | locus YHR094C, strain hxt1, stronger effect = lower value 0.985 | locus YHR129C, strain ARP1, stronger effect = lower value 0.99 | locus YHR142W, strain chs7, stronger effect = lower value 0.983 and 1 | locus YHR200W, strain rpn10, stronger effect = lower value 0.982 | locus YIL066C, strain RNR3, stronger effect = lower value 0.965 | locus YIL073C, strain SPO22, stronger effect = lower value 0.944 | locus YIL125W, strain kgd1, stronger effect = lower value 0.996 | locus YIR030C, strain dcg1, stronger effect = lower value 0.987 | locus YJL092W, strain hpr5, stronger effect = lower value 1.01 and 1 | locus YJL095W, strain BCK1 (second series), stronger effect = lower value 0.991 and 1.01 | locus YJL095W, strain BCK1, stronger effect = lower value 0.992 and 1.01 and 0.971 | locus YJL115W, strain asf1, stronger effect = lower value 1.01 | locus YJL129C, strain trk1, stronger effect = lower value 0.974 and 1 | locus YJL134W, strain LCB3, stronger effect = lower value 0.984 | locus YJL154C, strain vps35, stronger effect = lower value 1.01 | locus YJL164C, strain tpk1, stronger effect = lower value 1 and 0.973 | locus YJL166W, strain qcr8, stronger effect = lower value 1.02 and 1.01 | locus YJL168C, strain set2, stronger effect = lower value 0.995 | locus YJL187C, strain SWE1 (second series), stronger effect = lower value 0.998 | locus YJL187C, strain SWE1, stronger effect = lower value 1 and 0.99 | locus YJR043C, strain POL32, stronger effect = lower value 0.983 | locus YJR066W, strain TOR1, stronger effect = lower value 0.923 and 0.916

— PubChem BioAssay AID1159580 (chemical genetic matrix, 2015)
